The sample as a whole holds a higher share of hits than the screen did.
TTR transcr act: activators of transthyretin transcription. 1.3% of 92,000 active. activation, % at 16.7 µM. SH-SY5Y TTR promoter Gaussia luciferase, luminescence; 100% = recombinant luciferase protein wells;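 active = activation above the mean of all tested compounds plus 3 SD, cut at about 9.5% in these data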;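 note: cells exposed to compounds for one day before reading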
HuH7 TTR inh: counter-screen for TTR activators: TTR transcription inhibitors in HuH7 cells. shares compounds with TTR transcr act. HuH7 TTR promoter-Gaussia luciferase reporter, luminescence. inhibition, % at 16.7 µM. 4% of 1,100 active. AID 1117279;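 active = average inhibition above the solvent-only control wells' mean plus 3 SD, cut at about 15% in these data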;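 note: inhibitors lower well luminescence so higher value means more inhibition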
TTR act confirm: human TTR transcription activation, confirmation; 1,100 tested, under 10 active; SHSY5Y TTR promoter Gaussia luciferase, luminescence; 100% = purified Lucia enzyme wells, no cells; activation, % at 16.7 µM; AID 1117280; shares compounds with TTR transcr act;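 active = mean activation above a set limit taken from the earlier primary screen, cut at about 11% in these data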
Each line names hits and unclear results; the compound was inactive in the other large screens (follow-up assays come after a bar, where shown).

CCCC1CCC2(CC1)CCC2OC(=S)Nc1ccccc1Cl (stereo not given)	none
CCc1ccn2cc(-c3cc(-c4ccccc4)no3)nc2c1	none
CCC(CO)Oc1cc(NCc2cc(C)cc(C)c2)c2ncn(C(C)C)c2c1 (stereo not given)	TTR transcr act 11 | HuH7 TTR inh inactive | TTR act confirm inactive
COc1ccc(CNC(=O)CN2C(=O)COc3ccc(S(=O)(=O)N4CCCC4)cc32)cc1	none
Nc1nc(Nc2cccc(Cl)c2)n[nH]1	none
Cc1cc(Br)ccc1OCCNCc1ccccc1	none
Cc1cc(=O)oc2cc(OCCSCCN3CCCCC3)ccc12	TTR transcr act 20.8 | HuH7 TTR inh inactive | TTR act confirm inactive
CCOC(=O)CCCNC(=O)OCCCN1CCC2(CCC(c3ccccc3)CC2)C1=O (stereo not given)	none
O=C(NC(=O)N1CCCC1)c1csnn1	none
O=C(OCC(=O)N1CCc2ccccc2C1)c1cccc([N+](=O)[O-])c1	none
COP(=O)(O)C(C)NC(=O)OCc1ccccc1 (stereo not given)	none
O=C1CCC[C@H]2C[C@H](NCc3ccccc3Cl)CC[C@]23CCCN13	none
CCCCC(=O)Nc1cc(C)c(NC(=O)c2cccs2)cn1	none
COc1ccc(C(=O)C2CCCN(C(=O)c3c4c(nn3C)CCCC4)C2)cc1F (stereo not given)	none
CCOC(=O)[C@]12CCCC3=C1N(CCC3)C(=O)[C@@H](CC(=O)NCC1CCCCC1)C2	none
O=C(CN1C(=O)C2CC=CCC2C1=O)N1CCN(c2ccc([N+](=O)[O-])cc2)CC1 (stereo not given)	none
Cc1ccc(SCC(=O)NCCSCc2ccccc2)cc1	none
COC(=O)C(CC(=O)CNC(=O)c1ccccc1)NC(=O)c1ccccc1 (stereo not given)	none
Cn1c(=O)c2c(nc(CN3CCc4ccccc4C3)n2Cc2ccccc2F)n(C)c1=O	none
O=C(Oc1cc(=O)oc2ccccc12)c1ccccc1	TTR transcr act 14 | HuH7 TTR inh inactive | TTR act confirm inactive
COc1ccc2oc(=O)c(C(=O)NCc3ccco3)cc2c1	none
O=C(O)c1ccccc1-c1noc(-c2ccccc2F)n1	none
CC(=O)NC1(c2ccccc2)CCN(C(=O)N2CCOCC2)CC1	none
C[C@H]1[C@@H](NC(=O)c2ccc(C(F)(F)F)cc2)CC[C@@]23CCCN2C(=O)CCC[C@@H]13	none
C=CC[C@@H](CC(=O)OC(C)(C)C)C(=O)OC[C@@H]1CCCN1C(=O)[C@H](CC=C)CC(=O)NCCO	none
CN(CCc1ccccc1)C(=O)c1ccc(NC(=O)Cc2cccc(NC(=O)C3CCN(C(=O)C4CCCCC4)CC3)c2)cc1	TTR transcr act 11 | HuH7 TTR inh inactive | TTR act confirm inactive
C#CCN1CC(N(C)CCO)CS1(=O)=O (stereo not given)	none
CO[C@H]([C@H](C)/C=C/N(C)C=O)[C@@H](C)C(=O)CC[C@H](C)[C@H](O)[C@H](C)[C@H]1OC(=O)/C=C/C(C)=C/C[C@H](O)C[C@@H]2C=CC[C@@H](C[C@H](OC)[C@@]3(CO3)[C@@H](OC)C[C@@H](OC)[C@@H]1C)O2	none
CCOc1ccc(OCC)c(NC(=O)C2CCCN(c3ncccn3)C2)c1 (stereo not given)	none
COc1cccc(Cn2cc(COC(=O)N3CCOCC3)nn2)c1	none
CCOc1ccccc1NC(=O)CNC(=O)Cc1ccccc1	none
O=C(O)c1ccccc1SC1CC(=O)N(c2cccc3ccccc23)C1=O (stereo not given)	none
COc1c2ccoc2c(OC[C@@H](OC(C)=O)C(C)(C)O)c2oc(=O)ccc12	none
CCOC(=O)C1CCN(S(=O)(=O)c2ccc3[nH]c(=O)oc3c2)CC1	none
CCCSc1ncnc2[nH]ncc12	TTR transcr act 13 | HuH7 TTR inh inactive | TTR act confirm inactive
C[C@@H]1CCN(C2CC2)S(=O)(=O)c2ccc(N3CCC[C@H]3C)cc2O1	none
COC(=O)C[C@@H]1CC[C@H]2[C@H](COc3ccc(NC(=O)Nc4ccc(Cl)cc4)cc3C(=O)N2C)O1	none
NS(=O)(=O)c1ccc(CCNCC(=O)NC2CC2)cc1	none
O=Cc1cc(CCC(=O)O)ccc1O	TTR transcr act 11 | HuH7 TTR inh inactive | TTR act confirm inactive
CC1(c2nnnn2-c2ccc(F)cc2)CCCC(=O)N1CCc1c[nH]c2ccccc12 (stereo not given)	none
COc1ccc(Cc2nnc(NC(=O)c3cccs3)s2)cc1OC	TTR transcr act 15 | HuH7 TTR inh inactive | TTR act confirm inactive
CCOC(=O)C1=C(C)NC(=S)NC1c1ccc(OC(=O)c2ccco2)cc1 (stereo not given)	none
O=C(NC1CC[C@@]23CCCN2C(=O)CCC[C@H]3C1)c1ccccc1 (stereo not given in full)	none
CC[C@@]1(c2ccc(C)cc2)C(=O)N(C(=O)OC)N1C(=O)OC	none
Cc1ccc(Cl)cc1NC1=NC(=S)N(C(C)C)C12CCCCC2	none
C[C@@H]1CCCN1c1cccc2c1S(=O)(=O)N1CC[C@H](C1)O2	none
CCCC/C=C1/[C@@H](CC)N(Cc2ccc(OC)cc2OC)C2=N[C@@H](c3ccccc3)CC(=O)N21	none
COCCCNC(=O)C[C@H]1C[C@@]2(C(=O)OC)C(=C[C@H](C3CCCC3)O[C@@H]2C)N(Cc2ccc(Cl)cc2Cl)C1=O	none
CC1(C)C(CO)=CC(=O)C2=C1SCC(=O)N2	TTR transcr act 11 | HuH7 TTR inh inactive | TTR act confirm inactive
CCOC(=O)[C@]12CCCC=C1N(CCCOC)C(=O)[C@@H]2CC(=O)NCc1cccc2ccccc12	none
Cc1cc2cc3c(cc2n2c(SCC(=O)Nc4nc(-c5ccccc5)cs4)nnc12)OCO3	none
O=C(O)CC1(CC(=O)Nc2cccc(C(=O)O)c2)CCCC1	none
O=C(c1ccc(Cl)cc1)N1CCN(CCc2ccccn2)CC1	none
CCOc1ccccc1NC(=O)Cc1coc2cc(C)ccc12	TTR transcr act 14 | HuH7 TTR inh inactive | TTR act confirm inactive
CC(=O)N1c2ccc(S(=O)(=O)NCC3CCC(C(=O)NCc4ccco4)CC3)cc2CC1C (stereo not given)	none
CC(C)(C)OC(=O)N/N=C\C=C\c1ccc2c(c1)OCO2	none
O=C(OCC#CCSc1nnc(-c2cccc3ccccc23)o1)c1cccc(C(F)(F)F)c1	none
c1ccc(Sc2ncnc3c2oc2ccccc23)nc1	TTR transcr act 18 | HuH7 TTR inh 20 | TTR act confirm inactive
CCCn1nc2cc(C(=O)NCc3ccccc3OC)ccc2c1OCC	none
O=C(CCc1ccccc1)N1CCCC1	TTR transcr act 11.4 | HuH7 TTR inh inactive | TTR act confirm inactive
Cc1cc(O)c2c(C)c(CC(=O)N3CCN(C(=O)C4COc5ccccc5O4)CC3)c(=O)oc2c1 (stereo not given)	TTR transcr act 9.8 | HuH7 TTR inh inactive | TTR act confirm inactive
CCCC1CCC2(CCCN2CCOC(=O)Nc2ccccc2OC)CC1 (stereo not given)	none
O=C(CSCc1ccc(Cl)cc1)NCc1ccccn1	TTR transcr act 12 | HuH7 TTR inh inactive | TTR act confirm inactive
O[C@@H]1CN(CC2CCCCC2)[C@@H](c2ccccc2)C[C@H]1n1cc(C2CC2)nn1	none
CCOC(=O)c1nn(-c2ccccc2)c(=O)cc1SC(C)C	none
Cc1cc(NC(=O)C(C)SCC(=O)OC(C)C(=O)Nc2cccc(C#N)c2)no1 (stereo not given)	none
CC(NC(=O)c1ccco1)C(=O)OCc1cccc(C(F)(F)F)c1 (stereo not given)	TTR transcr act 11 | HuH7 TTR inh inactive | TTR act confirm inactive
COc1ccc(-c2nc(-c3ccncc3)no2)cc1OC	none
Cc1ccc2nc(SCC(=O)Nc3ccc(C)c(Cl)c3)nc(=O)n2c1	none

From PubChem BioAssay
